This passage reports PBM binding z-score results from the supplement of paper PMC6555819.

The assay deals with VDR:RXRa (NR concentration 270 nM, RXRa partner concentration 90 nM). The assay can be described thus: PBM binding z-score (relative to random genomic background probes); higher = stronger binding; sequences stand for … in GC…GCGATTGACAGCGTAGAATGAAGG
How it is done:
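Protein-binding microarray (Agilent 4x180K custom design, double-stranded 60-nt probes: 5' GC cap, 34-nt variable region, 24-nt constant primer region; full probe sequence given). Purified or IVT nuclear receptor:RXRα heterodimers (3:1 NR:RXRα, mostly 270:90 nM) or homodimers were incubated for 1 h in PBS with 2% milk and no ligand, then detected with Alexa488 antibodies. Fluorescence from o1-orientation probes (~5 replicates averaged) was converted to z-scores against 500 random hg19 background probes. Variable regions are seed direct-repeat (DR0–DR5) sites, all their single-nucleotide variants and half-site ablations.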
CCTATTAGTTGACCATAAGGGCGACCGAAGCTCG showed a PBM binding z-score of 0.426.
As for TCTTGTAGATCAAAGGTTAAGAAAGCCGAAGCCT, the PBM binding z-score worked out at 1.37.
Under CGAACTAGGTCATTGACAGGAAAGTGAATAGTAA stands 1.73; under TCATATAGGTAAAAGGTGTAAGTCGGTGTGGTAA, 0.727; under AGTCAAAGTTCAGGACGAGGTATCGTAAAGCACG, 2.29.
Under TTACCAAGGTGAAAGCTCGTTGATGCACGCCTTG stands -0.288.
The same measure for GCGACTGGGGCAAACCAGGTTACCATAAGGTTGG: 0.416; for TCTATTATTTGAAGGGCAACCGACGAGTCCGTTT: 1.55.
Take AATACAGGGTCATCGTAGGCCAGAATACGCACAG: the PBM binding z-score came to 5.15.
Turning to ACAGACAGGTGAGAGAAGGTAACTCAGCTGGACG, the PBM binding z-score was -0.382.
The same measure for CCGCCTGGGGCAGAAAGGTTACCATACCATCCGG: 0.57.
The same measure for TCATATAGGTAAAAGCTGAAAGTCGGTGTGGTAA: 0.748; for ACAGACAGGTGATTGAAGGTAACTCAGCTGGACG: -0.21; for TATACAGGGTCAAAGCCCAGAGTACGAATGTCGA: 4.41.
The same measure for GCTAGTTGGTCAGGAAAAGGTCACACACCGGTCG: 3.66.
Consider TATACAGGGTAAAAGGCCAGAGTACGAATGTCGA, for which the PBM binding z-score was 0.433.
Under CCTAGTTGGTCAAGGTCAAACACGCTATAGGTAC stands 4.47; under CGTCCAAGGCCAATGCTAGGTCAGTGAAAGCATT, 0.034; under CCTAGTTGGTAAAGGTCACACACGCTATAGGTAC, 4.9.
The same measure for GGAACGAGTGCAAAGTTGATAGCATCTGTCGACG: 1.49; for CCTTACGGGTCACTGACAGGTTACAGCATTTGGA: 3.76.
In the case of TTACCAAGGTGAAGTTCGTTGATCCCTCTGTAGA, the PBM binding z-score is 1.49.
Regarding CCTTACGGGTCACGATGTTATAGCACGACGAGCG, the PBM binding z-score amounted to 3.73.
Sequence CGAACTAGGTCAGGACAGGACAGTGAAGGATGAT yielded a PBM binding z-score of 0.943.
Under TGTCAAAGTTCAAAGGTAACGTCAGTATCCACAC stands 5.11; under TGAATGAGGTTGAAGATCAGGGAACGTGGCGTCG, -0.171.
TCTTGTTGATCAAGCAGGTTAAGAAAGCCTGAGT yielded a PBM binding z-score of 0.244.
As for ATCTCCAGGTAACAAGTTCAGTGAAAGAGAGGAC, the PBM binding z-score amounted to 2.42.
TCAGACAGGTGTAGGTAACTCAGGTACGCAGTCG yielded a PBM binding z-score of 0.89.
For ACAGACAGCTGAGTGAAGGTAACTCAGCTGGACG, the PBM binding z-score was -0.322.
Regarding ACAGACAGGTGAGTGAAGGTAACGCAGCTGGACG, the PBM binding z-score is -0.28.
TCTTGTAGATCAAGCAGGTTCAGAAAGCCTGAGT gave a PBM binding z-score of 1.93.
The same measure for CGAACTAGGTCAAGAGGTCAAAGTCCGCTTCCCG: 6.13.
In the case of AGTCAAAGATCAGGACGAGGTAACGTAAAGCACG, the PBM binding z-score was -0.216.
The sequence TCAGACAGGTGAAGGTAATTCAGGTACGCAGTCG had a PBM binding z-score of 1.1.
The sequence CCTGCTAGGTCAATGGTCAGTTAAAGCAGCTCGC came in with a PBM binding z-score of 0.89.
The same measure for ATCTCTAGGTAAAAGTTGAGTGAATCCCGAGGAT: -0.00666.
Sequence CCTACTGGGCCAAAAAGGTCAGTGATGCCGATAA displayed a PBM binding z-score of 2.91.
The same measure for GCTCTGAGGACAAGGTCAGAGCTTTGTCCGTAGA: 1.68.
Regarding CGCCAAAGTTCAACTAAGGTAACGTAAAGCACGC, the PBM binding z-score came out at 4.9.
